# Among all 6,200 compounds or so, about 2,900 (47%) were called active. The set was probably picked from earlier hits. Some of the results follow. Values without a mark were called inactive. Cut-off read from the data, not from the text of the source: active = inhibition above about 50%; inactive = the rest.
# Assay: Mycobacterium tuberculosis growth inhibition, primary screen (AID 1259343)
# Conditions: inhibition: at 10 µM, stronger effect = higher value; outcome: 10 uM
row,SMILES,inhibition
1,Cc1c(-c2ccccc2)sc2ncn(CC(=O)N3CCCCC3C)c(=O)c12 (centres undefined),48.6%
2,CC1Cc2ccccc2N1Cc1cccc(C(N)=O)c1 (centres undefined),25.1%
3,Cc1csc(Sc2ccc(NC(=O)c3cnn(C)c3C)cc2)n1,16.3%
4,CCc1ccc(-c2nc(C)c(C(=O)Nc3ccc(OC)nc3)s2)cc1,42.7%
5,COc1ccccc1OCCCCOc1ccccc1Cl,67.2% (active)
6,Cc1ccc(S(=O)(=O)NC(C)c2ccc(Cl)cc2Cl)s1 (centres undefined),42.2%
7,O=C(COC(=O)c1n[nH]c(=O)c2ccccc12)Nc1ccc2c(c1)CCC2,37.8%
8,Oc1c(N=Nc2ccccc2)cc2c3c1CCCN3CCC2,16.8%
9,COc1ccc(OCc2cc(C(=O)N(C)CC3CCCCO3)no2)c(Cl)c1 (centres undefined),inactive
10,O=C(Cc1csc(NC(=O)NC2CCCCC2)n1)Nc1ccccc1Oc1ccccc1,-3.55%
11,CCOC(=O)c1c(C)c(C(=O)NCCC(C)C)c(C)n1Cc1ccccc1,56.4% (active)
12,Cc1ccc(-n2cc(-c3ccccc3)c3c(NCCCO)ncnc32)cc1,24.3%
13,Clc1ccc(C2CN(Cc3cc(-c4cccnc4)no3)CCO2)cc1 (centres undefined),6.33%
14,CCc1cc(=O)[nH]c(-n2nc(C)cc2NC(=O)Cc2ccc(OC)cc2)n1,101% (active)
15,CCNC(=S)NN=C(C)c1cccs1,101% (active)
16,N#CC1(NC(=O)c2cnc(-c3ccc4c(c3)OCO4)s2)CCCC1,86.4% (active)
17,Cc1cc(C)c2c(=O)[nH]c(SCc3nnc(-c4ccc(Cl)cc4)o3)nc2n1,-6.74%
18,CCc1nc2c(OCCOc3ccc(F)cc3)cccn2c1N(C)C(=O)c1ccccc1F,45.2%
19,NCC(=O)Nc1ccc(-c2cccc3ccsc23)cc1F,7.93%
20,Fc1ccc(-c2nnc(-c3ccc4c(c3)OCO4)o2)cc1,70.5% (active)
21,CCc1c(C)nc(-n2nc(C)cc2NC(=O)c2ccc(OC)cc2)[nH]c1=O,99.8% (active)
22,NC(=S)c1cccc(Br)c1,22.8%
23,c1ccc(OCCCCn2nnc3ccccc32)cc1,21.5%
24,CCn1cnnc1CCNS(=O)(=O)NCc1ccccc1,-1.72%
25,CC(C)NC(=O)NC(=O)COC(=O)C1CC1,23.7%
26,N#Cc1cccc(C(=O)NCc2cccc(-c3ncc(-c4ccc(F)cc4)[nH]3)c2)c1,81.2% (active)
27,c1ccc(-c2nc(NCCc3ccccn3)c3ccccc3n2)cc1,-27%

row,SMILES,inhibition
1,O=C(Nc1ccc(-c2cscn2)cc1)C1CCCN(C(=O)Cc2ccccc2F)C1 (centres undefined),33.2%
2,O=[N+]([O-])c1ccc(C=Nn2cnn(Cc3ccccc3Cl)c2=S)o1,43.5%
3,Cc1nc([N+](=O)[O-])cn1CCC(=O)NOCc1ccccc1,-5.24%
4,CN1CCN(C(=O)c2cc(COc3cncc(Cl)c3)on2)CC1c1ccccc1 (centres undefined),88% (active)
5,CCOc1ccc(-c2n[nH]c(=S)o2)cc1,48.7%
6,CN(C)c1ccc(/C=C/C(=O)N(C)C2C3CC4CC(C3)CC2C4)cc1 (centres undefined),8.71%
7,Cc1cccc2sc(NC(=O)C3CC4CCC3C4)nc12 (centres undefined),85.8% (active)
8,Cn1cc(-c2nn(-c3ccccc3)cc2C=NNC(N)=S)c2ccccc21,16.3%
9,COc1ccc(Oc2ccc3c(C4CC4)noc3n2)c(F)c1,61.2% (active)
10,COc1cccc(-c2cc3c(Nc4ccc5c(c4)OCO5)nccc3n2C)c1,85.6% (active)
11,Oc1ccc(C2=CCN(c3ncnc4ccccc34)CC2)cc1,15.6%
12,CCc1cc(=O)[nH]c(-n2nc(C)cc2NC(=O)C23CC4CC(CC(C4)C2)C3)n1,93.6% (active)
13,N#Cc1ccc(S(=O)(=O)N2CCN(c3ccccc3F)CC2)cc1,8.35%
14,Clc1ccc(-c2noc(CSc3ccc(Br)cc3)n2)cc1,66.5% (active)
15,CCc1cc(=O)[nH]c(-n2nc(C)cc2NC(=O)/C=C/c2ccc3c(c2)OCO3)n1,100% (active)
16,O=[N+]([O-])c1ccc(O)c2ncccc12,102% (active)
17,N#Cc1nc(COc2ccc(Cl)cc2)oc1N1CCCC1,92.6% (active)
18,CC(C)Oc1ccc(Nc2nccc3[nH]c(-c4ccccc4)cc23)cc1,92.6% (active)
19,N#CC(=Cc1ccc(O)cc1)c1ccc([N+](=O)[O-])cc1,27.9%
20,Cc1ccc2oc(-c3ccc(C)c(N)c3)nc2c1,37.6%
21,CN(CC1=CC[C@H]2C[C@@H]1C2(C)C)Cc1nnc(-c2ccccc2)o1,39%
22,O=C(Nc1nnc(-c2ccc3c(c2)OCCO3)o1)c1cccc2ccccc12,98.7% (active)
23,O=C(O)c1oc2ccc(Cl)cc2c1-n1cccc1,90.5% (active)
24,O=C(Nc1ccccc1)c1cc(C2CCCN(C(=O)C/C=C/c3ccccc3)C2)on1 (centres undefined),43%
25,CCN(CC)c1cc(C)nc(Nc2ccc(NC(=O)c3cccc4ccccc34)cc2)n1,93.6% (active)
26,Cc1cc(NC(=O)c2ccco2)n(-c2nc3c(c(=O)[nH]2)CCC3)n1,101% (active)
27,COCCCNC(=O)c1nn(-c2ccc(F)cc2)c2ncccc12,42.3%

# — PubChem BioAssay AID1259343 (VanderVen Lab, College of Veterinary Medicine, Cornell …, 2017)
